From the supplement of paper PMC11732987, “Enantioselective OTUD7B fragment discovery through chemoproteomics screening and high-throughput optimisation” (Communications Chemistry, 2025)

Assays:
Assay in all cases: log2 ratio of Biotin-Ahx-Ub-VS probe labelling (fragment/DMSO); higher = less target engagement (more negative = stronger competition), active = hit call of the paper (q ≤ 0.05, log2 ratio ≤ -1)
Details in all cases: compound concentration: 200 uM; treatment time: 3 h
USP34 = USP34 (UniProt Q70CQ2)
In short: (§1)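 The table lists average log2 ratios of fragment over vehicle, from an unpaired t-test on global-median-normalised Spectronaut label-free quantities. Proteins with ≥2 unique peptides were used. Samples were HEK293T lysate (495 µg) treated in triplicate with fragment at 200 µM or vehicle for 3 h, then with Biotin-Ahx-Ub-VS (0.5 µM final) for 1 h, with labelled DUBs NeutrAvidin-enriched and run by diaPASEF LC-MS/MS.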

USP36 = biological target: T1, USP36 (UniProt Q9P275)
T1 sequence (whole entry): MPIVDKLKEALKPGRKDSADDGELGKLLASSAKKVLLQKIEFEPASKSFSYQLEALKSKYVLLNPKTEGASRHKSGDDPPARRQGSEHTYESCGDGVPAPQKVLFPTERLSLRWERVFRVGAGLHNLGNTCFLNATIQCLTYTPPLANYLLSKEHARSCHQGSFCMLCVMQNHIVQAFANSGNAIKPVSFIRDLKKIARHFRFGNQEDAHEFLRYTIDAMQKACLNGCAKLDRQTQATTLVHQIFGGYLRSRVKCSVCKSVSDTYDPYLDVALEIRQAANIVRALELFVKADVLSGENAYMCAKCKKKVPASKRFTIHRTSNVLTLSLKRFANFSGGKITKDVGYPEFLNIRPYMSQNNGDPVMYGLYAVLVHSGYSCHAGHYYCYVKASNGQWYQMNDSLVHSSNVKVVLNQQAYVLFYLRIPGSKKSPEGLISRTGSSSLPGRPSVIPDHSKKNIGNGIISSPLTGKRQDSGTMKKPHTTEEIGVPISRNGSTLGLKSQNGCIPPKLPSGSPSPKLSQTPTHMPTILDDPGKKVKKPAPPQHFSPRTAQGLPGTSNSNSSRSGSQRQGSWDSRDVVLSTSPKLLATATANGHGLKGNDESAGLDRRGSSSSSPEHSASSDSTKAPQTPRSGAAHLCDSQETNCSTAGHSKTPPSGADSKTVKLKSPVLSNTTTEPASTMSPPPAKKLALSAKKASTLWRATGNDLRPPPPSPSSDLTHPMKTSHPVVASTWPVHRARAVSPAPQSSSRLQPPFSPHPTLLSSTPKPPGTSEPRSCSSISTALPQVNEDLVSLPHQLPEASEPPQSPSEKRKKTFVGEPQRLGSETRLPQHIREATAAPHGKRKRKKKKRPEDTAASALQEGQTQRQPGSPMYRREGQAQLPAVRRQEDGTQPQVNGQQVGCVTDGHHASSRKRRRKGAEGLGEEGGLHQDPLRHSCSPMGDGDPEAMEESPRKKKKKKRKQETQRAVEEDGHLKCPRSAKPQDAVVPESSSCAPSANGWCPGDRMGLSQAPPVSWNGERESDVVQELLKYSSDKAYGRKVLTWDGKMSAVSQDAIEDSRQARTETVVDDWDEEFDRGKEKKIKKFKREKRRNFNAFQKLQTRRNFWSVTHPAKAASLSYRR
In short: as §1

USP38 = biological target: T2, USP38 (UniProt Q8NB14)
T2 sequence (whole entry): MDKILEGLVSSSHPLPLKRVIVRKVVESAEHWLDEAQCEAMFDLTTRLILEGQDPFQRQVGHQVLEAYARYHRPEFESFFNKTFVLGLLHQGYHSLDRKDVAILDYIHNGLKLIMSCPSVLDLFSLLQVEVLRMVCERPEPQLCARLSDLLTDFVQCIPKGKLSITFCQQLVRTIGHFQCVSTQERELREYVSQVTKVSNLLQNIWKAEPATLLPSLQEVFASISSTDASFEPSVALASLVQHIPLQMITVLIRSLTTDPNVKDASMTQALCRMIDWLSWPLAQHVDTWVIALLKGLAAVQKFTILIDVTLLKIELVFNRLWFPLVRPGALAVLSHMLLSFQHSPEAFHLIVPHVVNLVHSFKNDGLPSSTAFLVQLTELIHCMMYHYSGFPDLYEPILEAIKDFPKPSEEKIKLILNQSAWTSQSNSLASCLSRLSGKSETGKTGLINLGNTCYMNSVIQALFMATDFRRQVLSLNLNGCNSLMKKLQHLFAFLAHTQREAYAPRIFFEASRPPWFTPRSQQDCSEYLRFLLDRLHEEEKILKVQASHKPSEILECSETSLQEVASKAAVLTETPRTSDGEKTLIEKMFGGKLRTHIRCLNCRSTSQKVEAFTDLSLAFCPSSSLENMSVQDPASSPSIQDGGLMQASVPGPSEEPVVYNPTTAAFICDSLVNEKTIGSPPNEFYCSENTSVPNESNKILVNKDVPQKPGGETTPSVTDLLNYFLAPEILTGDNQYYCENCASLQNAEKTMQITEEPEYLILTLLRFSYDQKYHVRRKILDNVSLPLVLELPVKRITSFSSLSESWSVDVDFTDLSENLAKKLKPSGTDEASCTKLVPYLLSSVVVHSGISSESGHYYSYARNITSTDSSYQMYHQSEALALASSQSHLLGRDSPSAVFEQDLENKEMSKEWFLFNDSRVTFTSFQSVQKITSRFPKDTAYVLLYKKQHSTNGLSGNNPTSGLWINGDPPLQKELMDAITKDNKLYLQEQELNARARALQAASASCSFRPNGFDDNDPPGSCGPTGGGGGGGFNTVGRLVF
In short: as §1

USP39 = biological target: T3, USP39 (UniProt Q53GS9)
T3 sequence (whole entry): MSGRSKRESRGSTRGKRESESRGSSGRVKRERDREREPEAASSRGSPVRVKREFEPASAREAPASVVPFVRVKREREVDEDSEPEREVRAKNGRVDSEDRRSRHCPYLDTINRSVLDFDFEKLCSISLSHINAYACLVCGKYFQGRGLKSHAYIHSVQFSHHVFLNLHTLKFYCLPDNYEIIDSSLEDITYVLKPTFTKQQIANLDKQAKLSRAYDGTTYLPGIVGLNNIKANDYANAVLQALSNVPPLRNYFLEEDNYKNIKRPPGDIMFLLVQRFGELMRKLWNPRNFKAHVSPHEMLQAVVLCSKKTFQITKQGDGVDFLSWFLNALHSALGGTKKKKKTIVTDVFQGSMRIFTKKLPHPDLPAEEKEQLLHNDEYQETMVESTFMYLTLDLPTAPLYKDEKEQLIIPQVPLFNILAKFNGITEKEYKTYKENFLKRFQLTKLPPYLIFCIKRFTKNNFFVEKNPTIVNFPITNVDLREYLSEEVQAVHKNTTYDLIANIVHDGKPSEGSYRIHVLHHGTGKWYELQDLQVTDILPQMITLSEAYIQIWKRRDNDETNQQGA
In short: as §1

USP4 = biological target: T4, USP4 (UniProt Q13107)
T4 sequence (whole entry): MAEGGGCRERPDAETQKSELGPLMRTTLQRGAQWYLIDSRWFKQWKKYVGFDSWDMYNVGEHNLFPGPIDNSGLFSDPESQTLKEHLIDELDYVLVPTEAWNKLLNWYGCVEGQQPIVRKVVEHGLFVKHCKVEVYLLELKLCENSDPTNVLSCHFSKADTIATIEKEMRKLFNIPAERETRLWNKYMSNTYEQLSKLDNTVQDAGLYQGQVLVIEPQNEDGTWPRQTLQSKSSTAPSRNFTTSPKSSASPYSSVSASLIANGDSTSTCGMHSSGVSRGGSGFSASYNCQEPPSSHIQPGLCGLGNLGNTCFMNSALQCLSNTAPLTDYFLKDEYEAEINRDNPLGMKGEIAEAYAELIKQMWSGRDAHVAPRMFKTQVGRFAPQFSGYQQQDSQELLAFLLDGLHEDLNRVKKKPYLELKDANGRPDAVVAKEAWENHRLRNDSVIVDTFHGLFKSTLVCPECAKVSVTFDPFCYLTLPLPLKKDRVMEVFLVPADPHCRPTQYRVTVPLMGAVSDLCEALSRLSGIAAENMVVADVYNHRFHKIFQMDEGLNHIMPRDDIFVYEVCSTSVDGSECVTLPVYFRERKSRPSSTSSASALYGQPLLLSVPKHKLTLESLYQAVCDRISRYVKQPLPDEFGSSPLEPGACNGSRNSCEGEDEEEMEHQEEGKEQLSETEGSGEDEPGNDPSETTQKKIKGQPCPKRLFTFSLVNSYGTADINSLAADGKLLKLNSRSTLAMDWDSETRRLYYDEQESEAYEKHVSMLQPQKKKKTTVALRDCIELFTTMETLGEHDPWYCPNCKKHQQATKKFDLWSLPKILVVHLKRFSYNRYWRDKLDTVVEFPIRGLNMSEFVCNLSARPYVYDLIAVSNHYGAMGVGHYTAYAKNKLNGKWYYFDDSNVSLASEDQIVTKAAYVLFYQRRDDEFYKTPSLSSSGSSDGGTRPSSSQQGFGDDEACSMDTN
In short: as §1

Measured: log2 ratio of Biotin-Ahx-Ub-VS probe labelling

USP34, sequence (Q70CQ2 whole entry, the tested form may be a part): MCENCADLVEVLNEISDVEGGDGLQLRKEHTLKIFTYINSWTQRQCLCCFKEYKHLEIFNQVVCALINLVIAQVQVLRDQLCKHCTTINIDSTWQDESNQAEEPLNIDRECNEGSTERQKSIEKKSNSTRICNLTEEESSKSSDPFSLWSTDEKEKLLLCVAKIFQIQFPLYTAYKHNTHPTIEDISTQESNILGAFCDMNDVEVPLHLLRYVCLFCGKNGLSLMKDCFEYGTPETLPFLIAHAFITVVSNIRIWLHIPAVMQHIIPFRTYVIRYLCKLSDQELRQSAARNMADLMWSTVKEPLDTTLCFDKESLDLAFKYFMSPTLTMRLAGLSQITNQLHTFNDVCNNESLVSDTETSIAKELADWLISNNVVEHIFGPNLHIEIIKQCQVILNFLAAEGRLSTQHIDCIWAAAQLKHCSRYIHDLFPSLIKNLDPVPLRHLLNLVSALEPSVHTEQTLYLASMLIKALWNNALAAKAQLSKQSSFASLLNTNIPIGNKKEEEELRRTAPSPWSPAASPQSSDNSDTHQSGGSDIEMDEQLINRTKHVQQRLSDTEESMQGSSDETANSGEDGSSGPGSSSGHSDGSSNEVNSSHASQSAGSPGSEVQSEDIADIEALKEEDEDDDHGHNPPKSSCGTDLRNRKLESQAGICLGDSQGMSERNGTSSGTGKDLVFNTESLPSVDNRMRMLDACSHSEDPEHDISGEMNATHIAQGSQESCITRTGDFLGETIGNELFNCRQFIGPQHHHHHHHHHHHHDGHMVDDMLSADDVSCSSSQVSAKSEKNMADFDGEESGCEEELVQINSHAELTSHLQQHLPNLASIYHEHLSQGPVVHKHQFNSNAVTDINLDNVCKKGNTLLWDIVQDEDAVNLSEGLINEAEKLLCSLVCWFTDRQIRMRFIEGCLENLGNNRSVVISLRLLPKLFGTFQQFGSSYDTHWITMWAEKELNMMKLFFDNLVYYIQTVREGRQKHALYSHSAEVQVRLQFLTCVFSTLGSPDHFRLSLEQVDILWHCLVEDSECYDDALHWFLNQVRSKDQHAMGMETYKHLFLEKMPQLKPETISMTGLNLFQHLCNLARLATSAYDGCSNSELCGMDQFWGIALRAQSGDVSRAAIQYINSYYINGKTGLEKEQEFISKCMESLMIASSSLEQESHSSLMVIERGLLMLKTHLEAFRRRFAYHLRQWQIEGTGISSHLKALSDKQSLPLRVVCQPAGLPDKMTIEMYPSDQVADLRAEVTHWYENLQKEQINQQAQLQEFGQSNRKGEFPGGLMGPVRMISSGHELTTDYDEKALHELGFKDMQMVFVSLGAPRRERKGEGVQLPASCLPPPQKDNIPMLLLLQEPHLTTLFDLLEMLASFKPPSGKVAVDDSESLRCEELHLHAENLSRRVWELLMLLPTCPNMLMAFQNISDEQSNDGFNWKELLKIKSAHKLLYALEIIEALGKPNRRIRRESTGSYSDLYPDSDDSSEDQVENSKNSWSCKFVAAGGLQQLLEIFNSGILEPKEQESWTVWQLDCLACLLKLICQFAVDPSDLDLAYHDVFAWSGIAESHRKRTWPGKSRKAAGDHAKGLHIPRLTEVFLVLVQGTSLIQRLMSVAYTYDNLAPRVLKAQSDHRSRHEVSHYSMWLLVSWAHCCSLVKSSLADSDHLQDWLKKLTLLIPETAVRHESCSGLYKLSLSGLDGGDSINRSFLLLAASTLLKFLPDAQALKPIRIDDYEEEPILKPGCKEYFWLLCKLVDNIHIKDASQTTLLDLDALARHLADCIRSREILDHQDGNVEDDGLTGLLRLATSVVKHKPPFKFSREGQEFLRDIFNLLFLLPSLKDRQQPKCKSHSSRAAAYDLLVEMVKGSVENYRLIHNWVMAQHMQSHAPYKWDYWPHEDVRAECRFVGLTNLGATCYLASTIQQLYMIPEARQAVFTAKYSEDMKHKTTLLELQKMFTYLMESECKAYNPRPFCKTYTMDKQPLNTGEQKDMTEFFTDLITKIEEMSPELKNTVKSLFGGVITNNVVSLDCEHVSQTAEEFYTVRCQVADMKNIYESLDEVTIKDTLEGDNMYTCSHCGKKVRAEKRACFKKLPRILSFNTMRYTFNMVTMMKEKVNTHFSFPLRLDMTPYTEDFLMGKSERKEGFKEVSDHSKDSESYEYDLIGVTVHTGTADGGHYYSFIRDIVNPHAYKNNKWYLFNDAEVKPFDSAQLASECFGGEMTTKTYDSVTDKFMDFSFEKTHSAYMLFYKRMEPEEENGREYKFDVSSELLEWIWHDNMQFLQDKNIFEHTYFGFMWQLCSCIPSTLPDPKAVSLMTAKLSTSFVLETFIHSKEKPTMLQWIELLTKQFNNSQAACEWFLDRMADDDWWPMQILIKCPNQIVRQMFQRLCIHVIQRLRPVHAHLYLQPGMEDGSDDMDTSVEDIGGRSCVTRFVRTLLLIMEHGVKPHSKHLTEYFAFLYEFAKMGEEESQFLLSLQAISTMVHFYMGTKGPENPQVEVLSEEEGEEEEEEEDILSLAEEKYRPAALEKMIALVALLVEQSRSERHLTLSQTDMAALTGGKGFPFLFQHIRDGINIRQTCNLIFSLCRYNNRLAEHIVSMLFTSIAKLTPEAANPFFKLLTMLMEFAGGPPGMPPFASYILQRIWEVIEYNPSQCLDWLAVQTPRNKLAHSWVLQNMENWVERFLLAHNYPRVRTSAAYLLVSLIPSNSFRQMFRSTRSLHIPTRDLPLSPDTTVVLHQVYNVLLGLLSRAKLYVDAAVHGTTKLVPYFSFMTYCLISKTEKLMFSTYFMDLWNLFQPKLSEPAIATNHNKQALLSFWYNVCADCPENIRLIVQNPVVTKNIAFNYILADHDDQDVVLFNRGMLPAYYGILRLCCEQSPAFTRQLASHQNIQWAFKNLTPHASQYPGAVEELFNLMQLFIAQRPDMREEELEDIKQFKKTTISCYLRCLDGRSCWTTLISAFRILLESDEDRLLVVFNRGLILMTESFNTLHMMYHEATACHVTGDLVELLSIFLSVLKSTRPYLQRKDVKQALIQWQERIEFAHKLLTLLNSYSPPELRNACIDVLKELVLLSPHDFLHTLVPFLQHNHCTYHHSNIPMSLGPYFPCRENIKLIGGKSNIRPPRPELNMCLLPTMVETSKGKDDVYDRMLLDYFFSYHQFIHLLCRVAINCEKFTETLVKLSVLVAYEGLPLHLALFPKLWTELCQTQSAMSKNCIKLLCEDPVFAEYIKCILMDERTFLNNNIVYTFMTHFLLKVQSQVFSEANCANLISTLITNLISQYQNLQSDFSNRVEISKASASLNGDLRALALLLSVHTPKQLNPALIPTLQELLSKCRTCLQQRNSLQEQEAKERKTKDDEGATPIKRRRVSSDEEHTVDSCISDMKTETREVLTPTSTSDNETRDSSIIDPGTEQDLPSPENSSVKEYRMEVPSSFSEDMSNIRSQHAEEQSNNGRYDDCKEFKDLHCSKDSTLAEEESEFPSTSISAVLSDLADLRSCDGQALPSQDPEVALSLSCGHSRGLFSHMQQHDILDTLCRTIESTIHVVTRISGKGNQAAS

O=C(CCl)N1CCC[C@@H]1c1ccon1
inactive: USP34 -0.0339 | USP36 -0.122 | USP38 -0.189 | USP39 0.0959 | USP4 -0.394
